Test results taken from publication PMC5540273 (PLoS ONE, 2017).

What was measured:
Settings in all cases: concentration: 1 μM, replicates: in singlicate; n = 1
NEK11 = tested on: NEK11
NEK1 = tested on: NEK1
NEK2 = tested on: NEK2
NEK3 = tested on: NEK3
NEK4 = tested on: NEK4
NEK5 = tested on: NEK5
NEK6 = tested on: NEK6
NEK7 = tested on: NEK7
NEK9 = tested on: NEK9
NIK = tested on: T1, NIK
T1 construct: gene MAP3K14

NIM1 = tested on: T2, NIM1
T2 construct: gene MGC42105

NLK = tested on: NLK
OSR1 = tested on: T3, OSR1
T3 construct: gene OXSR1

PAK1 = tested on: PAK1
PAK2 = tested on: PAK2
PAK3 = tested on: PAK3
PAK4 = tested on: PAK4
PAK6 = tested on: PAK6
PAK7 = tested on: PAK7
PCTK1 = tested on: T4, PCTK1
T4 construct: gene CDK16
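Further: KINOMEscan kinase panel screen.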

Row | SMILES | %Inh (NEK11) [%] | %Inh (NEK1) [%] | %Inh (NEK2) [%] | %Inh (NEK3) [%] | %Inh (NEK4) [%] | %Inh (NEK5) [%] | %Inh (NEK6) [%] | %Inh (NEK7) [%] | %Inh (NEK9) [%] | %Inh (NIK) [%] | %Inh (NIM1) [%] | %Inh (NLK) [%] | %Inh (OSR1) [%] | %Inh (PAK1) [%] | %Inh (PAK2) [%] | %Inh (PAK3) [%] | %Inh (PAK4) [%] | %Inh (PAK6) [%] | %Inh (PAK7) [%] | %Inh (PCTK1) [%]
1 | Cl.Cl.NCC(NCc1ccc(-c2ccnc3[nH]ccc23)s1)c1ccccc1 (stereo not shown) [GSK1321565] | 13 | 0 | 0 | 0 | 0 | 10 | 0 | 0 | 6 | 20 | 0 | 8 | 10 | 0 | 0 | 69 | 0 | 2 | 0 | 0
2 | Cc1ccc(F)c(C(=O)Nc2cccc(-c3nn4ccccc4c3-c3ccnc(Nc4cccc(F)c4)n3)c2)c1F [GSK361061] | 0 | 0 | 0 | 8 | 18 | 12 | 9 | 14 | 16 | 5 | 0 | 77 | 100 | 4 | 21 | 42 | 3 | 0 | 14 | 0
3 | O=C(O)C(F)(F)F.O=C(O)C(F)(F)F.O=c1[nH]ccc2nc(N[C@@H]3CCCNC3)nc(Nc3ccc(S(=O)(=O)N4CCOCC4)cc3)c12 [GSK2177277] | 0 | 62 | 80 | 89 | 96.1 | 51 | 46 | 35 | 14 | 87 | 95.7 | 0 | 92.1 | 99.9 | 99.3 | 100 | 99.6 | 97.9 | 99.9 | 99.9
4 | Nc1ncnc2c1nc(-c1ccccc1)n2-c1ccccc1 [SKF-97293] | 30 | 23 | 0 | 2 | 26 | 0 | 15 | 6 | 0 | 34 | 66 | 0 | 39 | 29 | 56 | 27 | 16 | 8 | 0 | 9
5 | Oc1cc(Nc2ccnc3cc(I)ccc23)ccc1F [GW552771] | 0 | 0 | 0 | 1 | 38 | 0 | 0 | 0 | 0 | 0 | 17 | 58 | 8 | 0 | 0 | 17 | 0 | 0 | 0 | 3
6 | COC(=O)Nc1nc2ccc(Oc3ccc(NC(=O)Nc4cc(C(F)(F)F)ccc4F)cc3)cc2n1C.Cl [GW692089] | 25 | 0 | 0 | 0 | 0 | 0 | 0 | 0 | 0 | 27 | 32 | 8 | 0 | 0 | 0 | 6 | 0 | 0 | 0 | 0
7 | c1ccc(-c2cnc3nccnn23)cc1 [AH20685] | 0 | 0 | 0 | 0 | 16 | 0 | 0 | 0 | 0 | 0 | 0 | 0 | 0 | 13 | 20 | 2 | 0 | 0 | 0 | 7
8 | Nc1ncc(-c2cccnc2)c2scc(-c3ccc4c(c3)CCN4C(=O)Cc3ccccc3)c12 [GSK683281] | 44 | 0 | 70 | 1 | 17 | 22 | 8 | 19 | 28 | 4 | 11 | 47 | 19 | 18 | 19 | 62 | 18 | 0 | 7 | 1
9 | Cc1cccc(NC(=O)Nc2ccc(Oc3ncnc4ccn(C)c34)cc2)c1 | 0 | 0 | 0 | 19 | 0 | 0 | 16 | 0 | 1 | 5 | 0 | 0 | 0 | 0 | 0 | 0 | 0 | 0 | 0 | 0
10 | CNC(=O)c1ccccc1Nc1nc(Nc2ccc(N3CCOCC3)cc2)ncc1Cl.Cl [GSK1576028] | 85 | 86 | 89 | 93.3 | 65 | 100 | 98.6 | 98 | 97.7 | 36 | 41 | 26 | 35 | 71 | 61 | 100 | 78 | 66 | 83 | 11
11 | O=C(Nc1ccccc1F)NC1CCN(c2ccnc(Nc3ccc(F)cc3)n2)CC1 [GSK1379800] | 7 | 0 | 0 | 13 | 0 | 33 | 0 | 0 | 0 | 9 | 32 | 12 | 0 | 1 | 0 | 0 | 0 | 0 | 0 | 0
12 | CN1CCN(CCCNc2nccc(-c3c(-c4ccc(F)cc4)nn4cc(C(F)(F)F)ccc34)n2)CC1 [GW621581] | 14 | 0 | 14 | 0 | 0 | 0 | 0 | 11 | 0 | 18 | 0 | 55 | 6 | 8 | 7 | 30 | 0 | 0 | 0 | 0
13 | Clc1ccc(-c2nn3ncccc3c2-c2ccnc(Nc3ccc4c(c3)OCCO4)n2)cc1 [GW829116] | 0 | 0 | 0 | 12 | 0 | 0 | 0 | 0 | 0 | 10 | 0 | 61 | 0 | 0 | 28 | 0 | 0 | 2 | 0 | 0
14 | Cl.NC(=O)c1cccc(Nc2nccc(Nc3ccc(Oc4c(Cl)cccc4Cl)c(Cl)c3)n2)c1 [GW659009] | 0 | 0 | 1 | 87 | 3 | 26 | 86 | 5 | 6 | 14 | 7 | 0 | 15 | 34 | 8 | 72 | 0 | 0 | 0 | 0
15 | COc1cc(Nc2nccc(N3CCC(NC(=O)Nc4cccc(C(C)=O)c4)C3)n2)cc(OC)c1OC (stereo not shown) [GSK1379753] | 0 | 58 | 43 | 41 | 30 | 100 | 1 | 45 | 27 | 5 | 11 | 21 | 6 | 0 | 0 | 100 | 0 | 7 | 13 | 10
16 | Fc1ccc(-c2ncn(C3CCNCC3)c2-c2ccnc(Oc3ccc(-c4ccccc4)cc3)n2)cc1 [SB-245391] | 24 | 36 | 25 | 13 | 0 | 4 | 17 | 0 | 7 | 31 | 42 | 52 | 36 | 25 | 18 | 22 | 14 | 25 | 0 | 16
17 | Nc1ncc(-c2ccc3nccc(-c4ccncc4)c3c2)cc1S(=O)(=O)N1CCOCC1 [GSK1627798] | 0 | 0 | 12 | 0 | 5 | 0 | 0 | 0 | 2 | 0 | 0 | 0 | 0 | 9 | 20 | 5 | 0 | 0 | 0 | 3
18 | CC(C)(C)c1ccc2nccc(Nc3cccc(O)c3)c2c1 [GW856795] | 22 | 0 | 11 | 13 | 0 | 0 | 0 | 0 | 0 | 9 | 30 | 0 | 0 | 0 | 0 | 0 | 23 | 0 | 2 | 0
19 | O=C(Nc1cccc(-c2nn3ccccc3c2-c2ccnc(Nc3cccc(C(F)(F)F)c3)n2)c1)c1c(F)cccc1F [GSK292658] | 0 | 0 | 8 | 0 | 0 | 0 | 0 | 4 | 16 | 0 | 2 | 33 | 19 | 9 | 6 | 21 | 0 | 0 | 0 | 2
20 | O=C(Nc1n[nH]c2cc(-c3ccoc3)ccc12)C1CC1 [SB-738481] | 4 | 0 | 8 | 2 | 1 | 0 | 11 | 16 | 0 | 9 | 100 | 4 | 0 | 0 | 15 | 18 | 0 | 0 | 0 | 61
